Data taken from PubChem BioAssay AID493191 (Broad Institute, 2011).
The whole screen tested about 1,300 compounds, of which about 330 (25%) were called active. The list is a sample of the results. Potency and affinity values are given separately. Values without a mark were called inactive. How the calls were made is not given here.

assay: MALME3 melanoma cell viability loss, dose response, orthogonal assay for MITF inhibitor project, CellTiter-Glo, cherry-picked (AID 493191); conditions: CellTiter-Glo luminescence, 24 h; series mostly up to 35 µM; activity change, negative = inhibition: at the top concentration

| SMILES | activity change, negative = inhibition |
| --- | --- |
| CC(C)CN=C(NS(=O)(=O)c1ccccc1)C(Cl)(Cl)Cl | -24% |
| CC(=O)c1c(C)[nH]c(C(=O)Nc2ccc(C)c(C)c2)c1C | 3.78% |
| Cc1ccc(C(=O)Nc2nc3ccc(Cl)cc3s2)o1 | -11.7% |
| Cc1cc(C(F)(F)F)c2c(N)c(C(=O)Nc3cc(C)on3)sc2n1 | -11.1% |
| O=C(Nc1nc2ccccc2s1)c1ccccc1[N+](=O)[O-] | -1.9% |
| CN(c1ccc2nc3ccccc3c(=O)n2n1)C1CCCCC1 | -31% |
| CCOc1ccccc1-c1nc(-c2ccc(C)nc2OC)no1 | -11.6% |
| CC(=O)Nc1nc(C)c(-c2csc(Nc3cccc(C(C)=O)c3)n2)s1 | -27.3% |
| COc1ccccc1-c1nc(-c2ccc(C)nc2OC)no1 | 0.036% |
| CS(=O)(=O)c1nc(-c2ccc(F)cc2)cc(C(F)(F)F)n1 | -44.8% |
| CCOC(=O)c1cnc2c(ccc3ccccc32)c1N | -7.34% |
| O=C(Nc1cccc(Cl)c1)Nc1cc(S(=O)(=O)N2CCCCC2)ccc1Cl | -29.2% |
| O=C(N/N=C\c1cc(Br)ccc1O)c1ccc(S(=O)(=O)N2CCCCC2)cc1 | -36.8% |
| O=C(Nc1ccc(Cl)c(S(=O)(=O)N2CCOCC2)c1)c1ccc(OCC2CCCO2)cc1 (centres undefined) | -44.9% |
| O=C(Nc1ccc(S(=O)(=O)N2CCCCCC2)cc1)c1[nH]ncc1[N+](=O)[O-] | -28% |
| Cc1ccc(NC(=O)c2ccc([N+](=O)[O-])s2)cc1S(=O)(=O)N1CCOCC1 | -23% |
| O=C1CN(c2ccccc2)C(=S)N1C(=O)c1ccc(Br)cc1 | 1.54% |
| COc1ccc(NC(=O)c2cc(F)cc(F)c2)cc1Cl | 4.16% |
| CN(C)c1ccc(NC(=O)Nc2ccc3c(c2)nnn3C)cc1 | 4.8% |
| O=[N+]([O-])/C=C\c1ccc(N2CCOCC2)cc1 | -43.3% |

| SMILES | activity change, negative = inhibition |
| --- | --- |
| COc1ccc(C(NC(C)=O)c2ccc3cccnc3c2O)c(OC)c1 (centres undefined) | -12.3% |
| CCOC(=O)c1ccc2nc(C)c(CCC(C)=O)c(Cl)c2c1 | 2.96% |
| COc1ccc(C(=O)Nc2ccc(C)cn2)c(OC)c1 | -12.9% |
| CC(C)N1C(=O)S/C(=C\c2ccc(-c3ccc(Cl)c(C(=O)O)c3)o2)C1=O | -3.04% |
| COC(=O)c1ccc(COc2ccc3c(c2)CCC3)o1 | 8.31% |
| CN=c1scc(-c2ccccc2F)n1/N=C/c1ccc[nH]1 | -34.7% |
| O=C(/C=C/c1ccc2c(c1)OCO2)N1CCCCC1 | -4.57% |
| CCC(=O)NC(c1ccccc1OC)c1ccc2cccnc2c1O (centres undefined) | -33.2% |
| CCCC(=O)NC(c1ccc(OC)c(OC)c1)c1cc(Cl)c2cccnc2c1O (centres undefined) | -18% |
| COc1cnc(-c2ccccn2)nc1NC(C)C | -17.5% |
| COc1ccc(C(=O)C(CN2CCOCC2)c2ccccc2)cc1 (centres undefined) | 1.65% |
| COc1ccc(C(=O)CCNc2ccc(F)cc2)cc1 | -6.85% |
| CCNC(=O)CC1C(=O)N(c2ccc(F)cc2)C(=O)N1CCc1ccc(OC)cc1 (centres undefined) | 5.54% |
| COc1ccc(C(=O)C(CN2CCCC2)c2ccccc2)cc1 (centres undefined) | -17.8% |
| c1ccc(-n2ncc3c(NCc4cccs4)ncnc32)cc1 | -1.69% |
| CC(C)(C)c1ccc(C(=O)Nc2sc3c(c2C(=O)O)CCC3)cc1 | 4.71% |
| Cc1cc(C)c2c(N)c(C(=O)Nc3ncc(C)s3)sc2n1 | -25.4% |
| O=C(CC(=O)c1ccccc1)Nc1ccccc1 | 4.25% |
| O=C(CNC(=O)c1ccc(Br)cc1)c1ccccc1 | 6.33% |
| C/C(=N/N=C(/C)c1cccs1)c1cccs1 | -2.97% |

| SMILES | activity change, negative = inhibition |
| --- | --- |
| CCC[n+]1c(C)sc2c3c(ccc21)CCCC3 | -45% |
| Cc1nc2cc(NC(=O)Nc3cccc([N+](=O)[O-])c3)ccc2n1C | 3.83% |
| Cn1cc([N+](=O)[O-])c(C(=O)Nc2cc(Oc3ccccc3)cc([N+](=O)[O-])c2)n1 | -58.6% |
| Cc1cc(C)c2c(N)c(C(=O)N/N=C/c3cccnc3)sc2n1 | 4.39% |
| O=C(O)C1CCN(C(=O)OCc2ccccc2)CC1 | 2.88% |
| CC1CC(C)CN(C(=O)/C=C/c2ccc([N+](=O)[O-])s2)C1 (centres undefined) | -44.7% |
| O=C(/C=C/c1ccccc1)Nc1cccc(C(=O)O)c1 | -3.9% |
| O=C(/C=C/c1ccc([N+](=O)[O-])s1)N1CCCC1 | -43.5% |
| Cc1ccc(NC(=O)/C=C/c2ccc([N+](=O)[O-])s2)c(C)c1 | -33.7% |
| CC(C)N=c1c([N+](=O)[O-])nn(C)n1O | 2.73% |
| OCC1OC(n2cnc3c(NCc4ccco4)ncnc32)C(O)C1O (centres undefined) | -21.7% |
| CC(Oc1ccc(F)cc1)C(=O)Nc1nc(-c2ccccn2)cs1 (centres undefined) | -6.21% |
| CCC(=O)NCCc1nc2cc(NC(=O)c3cccc([N+](=O)[O-])c3)ccc2n1C | 7.29% |
| Cc1cc(C)n(-c2ccc(C(=O)Nc3ccc(C)c(S(=O)(=O)N4CCOCC4)c3)cc2)n1 | -3.78% |
| CCN1CCc2c(sc(NC(=O)c3ccc(S(=O)(=O)N4CCCCCC4)cc3)c2C(=O)NC)C1 | 1.75% |
| O=C(Nc1ccc(F)c(Cl)c1)c1ccc2c(c1)OCO2 | 3.21% |
| O=C(Cn1cnc2ccccc2c1=O)Nc1ccc2c(c1)OCCO2 | 12.2% |
| O=C(N/N=C\c1cc(Cl)ccc1O)c1ccc(S(=O)(=O)N2CCCCC2)cc1 | -27.4% |
| COc1ccc(NS(=O)(=O)c2cc(NC(=O)CNC(=O)c3cccc(OC)c3)ccc2C)cc1 | 25.5% |
